Tests used:
Test in all cases: DAPPL (digital affinity profiling via proximity ligation, sequencing); 10 mM Tris-HCl pH 7.5, 50 mM NaCl, 1 mM DTT, 4% glycerol, room temperature, 30 min; GST-TFs on glutathione beads, 16-mer random dsDNA library, 0.1% formaldehyde crosslink after washing; high values mean tight binding
Settings in all cases: protein: recombinant; tags: N-terminal GST; dsDNA, one strand shown
FLI1 = target: T1, FLI1 (Homo sapiens, UniProt Q01543 1-452)
T1 sequence: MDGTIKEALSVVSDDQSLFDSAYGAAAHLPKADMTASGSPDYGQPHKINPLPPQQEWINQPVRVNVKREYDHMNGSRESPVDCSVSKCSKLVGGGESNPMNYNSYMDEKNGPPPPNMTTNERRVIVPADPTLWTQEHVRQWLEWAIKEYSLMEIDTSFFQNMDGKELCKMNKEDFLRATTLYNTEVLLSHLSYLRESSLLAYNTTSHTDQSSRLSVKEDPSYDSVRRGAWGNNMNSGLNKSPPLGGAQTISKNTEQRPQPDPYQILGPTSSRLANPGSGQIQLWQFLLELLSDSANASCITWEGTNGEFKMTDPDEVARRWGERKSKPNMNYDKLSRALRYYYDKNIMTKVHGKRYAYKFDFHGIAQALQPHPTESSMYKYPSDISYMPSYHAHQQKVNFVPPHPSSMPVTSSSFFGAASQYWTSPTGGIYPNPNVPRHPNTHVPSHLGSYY
Outline: (§1)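 A tag-only sample was pooled with DNA-barcoded human transcription factors that had been expressed in yeast as GST fusions and captured on glutathione beads. The pools were incubated for 30 min at room temperature with 200 nmole of a random double-stranded 16-mer DNA library in Tris/NaCl/DTT/glycerol buffer, then washed, crosslinked with 0.1% formaldehyde, proximity-ligated (BsaI/T4 ligase, 1 h, 37 °C), PCR-amplified and sequenced on an Illumina NextSeq500. Binding signal is each hexamer's read frequency for a factor divided by its frequency for the tag-only sample.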

ELK1 = target: T2, ELK1 (Homo sapiens, UniProt P19419 1-428)
T2 sequence: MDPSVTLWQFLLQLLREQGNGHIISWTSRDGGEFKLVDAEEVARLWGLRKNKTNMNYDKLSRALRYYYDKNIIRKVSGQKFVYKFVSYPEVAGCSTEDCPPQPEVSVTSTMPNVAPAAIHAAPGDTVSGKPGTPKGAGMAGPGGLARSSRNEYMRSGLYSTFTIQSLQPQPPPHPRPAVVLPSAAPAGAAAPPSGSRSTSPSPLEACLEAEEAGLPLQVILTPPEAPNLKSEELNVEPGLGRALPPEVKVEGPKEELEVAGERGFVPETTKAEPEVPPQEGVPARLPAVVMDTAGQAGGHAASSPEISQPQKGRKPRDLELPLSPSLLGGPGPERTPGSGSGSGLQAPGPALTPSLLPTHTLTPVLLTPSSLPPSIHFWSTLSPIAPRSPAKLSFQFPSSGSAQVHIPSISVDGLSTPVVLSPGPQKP
Outline: as §1

GABPA = target: T3, GABPA (Homo sapiens, UniProt Q06546 1-454)
T3 sequence: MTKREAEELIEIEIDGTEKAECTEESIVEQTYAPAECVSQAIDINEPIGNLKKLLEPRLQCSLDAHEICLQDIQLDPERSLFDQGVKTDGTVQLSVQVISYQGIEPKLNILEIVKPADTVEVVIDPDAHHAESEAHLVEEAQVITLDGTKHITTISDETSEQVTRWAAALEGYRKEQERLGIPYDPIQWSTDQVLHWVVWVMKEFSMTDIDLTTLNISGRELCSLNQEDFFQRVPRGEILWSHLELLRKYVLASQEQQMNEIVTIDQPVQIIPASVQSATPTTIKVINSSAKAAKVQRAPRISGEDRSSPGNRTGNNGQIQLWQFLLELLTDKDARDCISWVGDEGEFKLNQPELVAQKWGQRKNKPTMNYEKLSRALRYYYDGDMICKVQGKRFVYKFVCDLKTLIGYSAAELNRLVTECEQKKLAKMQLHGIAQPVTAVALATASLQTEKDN
Outline: as §1

ERG = target: T4, ERG (Homo sapiens, UniProt P11308 1-479)
T4 sequence: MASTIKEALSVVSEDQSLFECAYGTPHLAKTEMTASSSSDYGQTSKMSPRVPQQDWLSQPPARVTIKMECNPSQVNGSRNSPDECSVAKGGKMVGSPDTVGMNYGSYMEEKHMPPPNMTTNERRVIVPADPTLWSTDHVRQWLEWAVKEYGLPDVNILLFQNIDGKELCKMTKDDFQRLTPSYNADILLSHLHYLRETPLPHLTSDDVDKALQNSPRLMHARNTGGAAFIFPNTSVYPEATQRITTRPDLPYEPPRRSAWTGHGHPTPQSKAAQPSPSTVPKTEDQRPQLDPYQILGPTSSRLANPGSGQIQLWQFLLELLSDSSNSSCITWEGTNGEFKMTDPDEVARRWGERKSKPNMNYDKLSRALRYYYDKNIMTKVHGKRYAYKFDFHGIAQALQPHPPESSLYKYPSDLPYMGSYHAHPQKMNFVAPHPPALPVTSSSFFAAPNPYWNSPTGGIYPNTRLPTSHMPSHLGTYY
Outline: as §1

ELF1 = ELF1 (Homo sapiens, UniProt P32519 1-619)
Chain of ELF1 (P32519 whole entry): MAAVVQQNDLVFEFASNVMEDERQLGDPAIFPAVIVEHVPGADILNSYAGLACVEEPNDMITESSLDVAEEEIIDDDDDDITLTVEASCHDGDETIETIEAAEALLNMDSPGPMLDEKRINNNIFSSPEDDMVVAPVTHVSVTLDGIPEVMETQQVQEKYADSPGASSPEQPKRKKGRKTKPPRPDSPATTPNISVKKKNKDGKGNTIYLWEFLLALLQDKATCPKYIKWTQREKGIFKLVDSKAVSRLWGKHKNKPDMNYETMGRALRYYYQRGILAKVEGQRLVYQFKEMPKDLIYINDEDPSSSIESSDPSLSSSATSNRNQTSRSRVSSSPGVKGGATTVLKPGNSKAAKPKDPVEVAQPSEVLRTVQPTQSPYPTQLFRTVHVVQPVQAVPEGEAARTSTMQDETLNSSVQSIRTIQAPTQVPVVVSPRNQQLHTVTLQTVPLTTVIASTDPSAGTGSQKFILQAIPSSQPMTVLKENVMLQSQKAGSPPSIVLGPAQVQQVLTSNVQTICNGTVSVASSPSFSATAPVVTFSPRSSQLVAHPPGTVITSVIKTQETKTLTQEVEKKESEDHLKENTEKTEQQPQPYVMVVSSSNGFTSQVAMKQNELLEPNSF
Outline: as §1

EHF = target: T5, EHF (Homo sapiens, UniProt Q9NZC4 1-300)
T5 sequence: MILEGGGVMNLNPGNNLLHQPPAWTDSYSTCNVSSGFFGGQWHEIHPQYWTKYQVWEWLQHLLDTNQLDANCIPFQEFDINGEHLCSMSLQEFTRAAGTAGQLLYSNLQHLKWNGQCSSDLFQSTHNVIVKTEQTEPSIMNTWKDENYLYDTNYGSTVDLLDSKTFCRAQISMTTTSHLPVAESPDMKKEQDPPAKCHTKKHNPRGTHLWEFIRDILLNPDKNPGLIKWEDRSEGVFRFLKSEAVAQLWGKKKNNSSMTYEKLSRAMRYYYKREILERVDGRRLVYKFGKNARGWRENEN
Outline: as §1

SPI1 = SPI1 (Homo sapiens, UniProt P17947 1-270)
Outline: as §1

SPIB = SPIB (Homo sapiens, UniProt Q01892 1-262)
Chain of SPIB (Q01892 whole entry): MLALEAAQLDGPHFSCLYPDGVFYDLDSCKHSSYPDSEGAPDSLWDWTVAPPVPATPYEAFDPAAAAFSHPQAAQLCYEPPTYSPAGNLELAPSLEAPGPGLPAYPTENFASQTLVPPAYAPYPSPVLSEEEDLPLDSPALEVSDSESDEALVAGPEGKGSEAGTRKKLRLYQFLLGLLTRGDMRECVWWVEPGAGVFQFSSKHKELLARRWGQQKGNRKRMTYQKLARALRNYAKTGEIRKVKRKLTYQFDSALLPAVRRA
Outline: as §1

ELK3 = target: T6, ELK3 (Homo sapiens, UniProt P41970 1-407)
T6 sequence: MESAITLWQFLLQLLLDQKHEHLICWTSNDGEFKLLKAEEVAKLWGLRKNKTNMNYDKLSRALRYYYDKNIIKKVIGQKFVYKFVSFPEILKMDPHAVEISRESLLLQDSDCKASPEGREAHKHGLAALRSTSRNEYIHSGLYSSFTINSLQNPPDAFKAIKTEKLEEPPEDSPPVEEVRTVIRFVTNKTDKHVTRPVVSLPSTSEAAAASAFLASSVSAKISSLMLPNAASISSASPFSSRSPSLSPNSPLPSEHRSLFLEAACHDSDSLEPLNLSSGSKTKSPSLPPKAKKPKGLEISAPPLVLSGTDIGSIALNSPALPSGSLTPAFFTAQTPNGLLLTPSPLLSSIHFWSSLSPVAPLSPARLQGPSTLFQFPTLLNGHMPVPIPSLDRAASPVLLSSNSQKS
Outline: as §1

## CCTTAT
FLI1
  binding signal: 1.53 fold enrichment (6-mer frequency, TF over GST control)
ELK1
  binding signal: 1.34 fold enrichment (6-mer frequency, TF over GST control)
GABPA
  binding signal: 1.48 fold enrichment (6-mer frequency, TF over GST control)
ERG
  binding signal: 1.45 fold enrichment (6-mer frequency, TF over GST control)
ELF1
  binding signal: 1.39 fold enrichment (6-mer frequency, TF over GST control)
EHF
  binding signal: 1.57 fold enrichment (6-mer frequency, TF over GST control)
SPI1
  binding signal: 1.6 fold enrichment (6-mer frequency, TF over GST control)
SPIB
  binding signal: 1.49 fold enrichment (6-mer frequency, TF over GST control)
ELK3
  binding signal: 1.28 fold enrichment (6-mer frequency, TF over GST control)
